Values without a mark were called inactive. Results filed as inconclusive are left out. Entries that show only a call come without a potency. Calls of active or inactive are those of the source. Unless noted, calls come from the whole dose curve; as a rule, active = well fitted curve in the direction sought with a large enough effect in the repeat runs; inconclusive = weak or mixed curves; inactive = no such curve, though single readings can be large; an effect the other way counts as inactive or inconclusive.
How the values were obtained:
[1] = qHTS assay to identify small molecule agonists of the hypoxia (HIF-1) signaling pathway (AID 1224846; active = well fitted activation curve with a large enough effect in the signal ratio in the repeat runs, not every such curve was filed as active; the % refers to the signal ratio)
In short: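 HRE-bla ME-180 beta-lactamase reporter cells in medium with 0.5% dialyzed FBS, pre-incubated 5 h then exposed to compounds 17 h at 37C, 5% CO2; reporter induction read with CCF4-AM FRET substrate.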

[2] = qHTS assay to identify small molecule agonists of H2AX - cell viability counter screen (AID 1224847; calls by dose curve; note: nearly all actives have a fitted effect of over 30% in size; note: potency is the fitted concentration of half-maximal effect)
In short: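 Compounds tested at 15 concentrations were incubated 3 hr at 37C with wild-type CHO-K1 cells; cellular ATP-based luminescence (CellTiter-Glo) indicated viability.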

[3] = qHTS assay to identify small molecule antagonists of the estrogen related receptor (ERR) signaling pathway from Tox21 library (AID 1224848); note: nearly all actives have a fitted effect of over 50% in size; note: potency is the fitted concentration of half-maximal effect
In short: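 Luminescent reporter read-out (ONE-Glo) from NTP's ERR cell line after 18 h treatment at 37 C with DMSO-dissolved Tox21 compounds; cells pre-plated 6 h beforehand at 2,000 per well.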

[4] = qHTS assay to identify small molecule agonists of the estrogen related receptor (ERR) signaling pathway from Tox21 library (AID 1224849; calls by dose curve; note: nearly all actives have a fitted effect of over 15% in size); details: ERR reporter cell line, ONE-Glo luciferase, 18 h; at 92.4 µM (top of the series) unless noted
In short: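 ERR reporter cells (NTP line) pre-incubated 6 hours at 37 C, then exposed to compounds for 18 hours at 37 C. ONE-Glo luciferase luminescence was read after 30 minutes at room temperature.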

[5] = qHTS RealTime-Glo MT Cell Viability Assay in HepG2 cells - 24 hour (AID 1224867); note: nearly all actives have a fitted effect of over 50% in size
In short: (§1)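 HepG2 cells (600/well) were dispensed with RealTime-Glo reagents, incubated 5 h at 37 °C, then treated with compounds in DMSO for up to 40 h. Nonlytic NanoLuc luminescence reflecting viable cells was read at each stated time point.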

[6] = qHTS RealTime-Glo MT Cell Viability Assay in HEK293 cells - 32 hour (AID 1224868); note: nearly all actives have a fitted effect of over 50% in size; note: potency is the fitted concentration of half-maximal effect
In short: (§2)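 HEK293 cells seeded with NanoLuc/prosubstrate reagent, rested 5 h at 37 C, then dosed and kept at 37 C up to 40 h. Nonlytic real-time luminescence from viable cells read at 0, 8, 16, 24, 32 and 40 h.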

[7] = A CellTox Green Cytotoxicity Assay to monitor cytotoxicity in HEK293 cells - 0 hour (AID 1224869); note: nearly all actives have a fitted effect of over 50% in size; note: potency is the fitted concentration of half-maximal effect
In short: (§3)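 HEK293 cells, 600/well, were preincubated 5 hours and then exposed to compounds at 37 C for up to 40 hours. A cell-impermeant cyanine dye staining dead-cell DNA was read by fluorescence at 0, 8, 16, 24, 32 and 40 h time points.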

[8] = A CellTox Green Cytotoxicity Assay to monitor cytotoxicity in HEK293 cells - 40 hour (AID 1224871); note: nearly all actives have a fitted effect of over 45% in size
In short: as §3

[9] = qHTS RealTime-Glo MT Cell Viability Assay in HEK293 cells - 16 hour (AID 1224872); note: nearly all actives have a fitted effect of over 50% in size; note: potency is the fitted concentration of half-maximal effect
In short: as §2

[10] = qHTS RealTime-Glo MT Cell Viability Assay in HepG2 cells - 8 hour (AID 1224873); note: nearly all actives have a fitted effect of over 55% in size
In short: (§4)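 HepG2 cells (600/well) mixed with RealTime-Glo MT reagent, settled 5 h at 37 C/5% CO2 before compound addition. Nonlytic NanoLuc luminescence from viable-cell prosubstrate reduction read repeatedly during 40 h treatment at 37 C.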

[11] = A CellTox Green Cytotoxicity Assay to monitor cytotoxicity in HEK293 cells - 24 hour (AID 1224875); note: nearly all actives have a fitted effect of over 45% in size; note: potency is the fitted concentration of half-maximal effect
In short: as §3

[12] = A CellTox Green Cytotoxicity Assay to monitor cytotoxicity in HepG2 cells - 16 hour (AID 1224876); note: nearly all actives have a fitted effect of over 45% in size; note: potency is the fitted concentration of half-maximal effect
In short: (§5)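 HepG2 cells, 600/well, preincubated 5 h with CellTox Green dye, then exposed to Tox21 compounds in DMSO at 37 C for up to 40 h. Dead-cell DNA fluorescence read at the indicated time point.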

[13] = qHTS RealTime-Glo MT Cell Viability Assay in HepG2 cells - 32 hour (AID 1224877); note: nearly all actives have a fitted effect of over 55% in size
In short: as §1

[14] = A CellTox Green Cytotoxicity Assay to monitor cytotoxicity in HepG2 cells - 24 hour (AID 1224878); note: nearly all actives have a fitted effect of over 45% in size; note: potency is the fitted concentration of half-maximal effect
In short: as §5

[15] = A CellTox Green Cytotoxicity Assay to monitor cytotoxicity in HepG2 cells - 40 hour (AID 1224879); note: nearly all actives have a fitted effect of over 40% in size; note: potency is the fitted concentration of half-maximal effect
In short: as §5

[16] = qHTS RealTime-Glo MT Cell Viability Assay in HEK293 cells - 0 hour (AID 1224880)
In short: (§6)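 600 cells/well were plated with the nonlytic NanoLuc/prosubstrate reagent, pre-incubated 5 h, then given 23 nL of compound in DMSO. Incubation at 37 C for 40 h, with luminescence from viable-cell-reduced substrate read repeatedly from 0 h.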

[17] = A CellTox Green Cytotoxicity Assay to monitor cytotoxicity in HEK293 cells - 32 hour (AID 1224881); note: nearly all actives have a fitted effect of over 40% in size; note: potency is the fitted concentration of half-maximal effect
In short: as §3

[18] = qHTS RealTime-Glo MT Cell Viability Assay in HepG2 cells - 40 hour (AID 1224870); note: nearly all actives have a fitted effect of over 50% in size
In short: as §4

[19] = qHTS RealTime-Glo MT Cell Viability Assay in HEK293 cells - 40 hour (AID 1224874); details: RealTime-Glo luminescence; max response: stronger effect = lower value; note: nearly all actives have a fitted effect of over 50% in size; note: potency is the fitted concentration of half-maximal effect
In short: as §6

For `CCOP(=S)(OCC)SCCS(=O)(=O)CC`, the outcome [1] was “inactive”, the Potency [2] was “inactive” and the Potency [3] was “inactive”. The activity change, positive = activation [4] was 1.7%, the Potency [5] was “inactive” and the Potency [6] was “inactive”. The Potency [7] was “inactive”, the Potency [8] was “inactive” and the Potency [9] was “inactive”. For the same compound, the Potency [10] was “inactive”, the Potency [11] was “inactive” and the Potency [12] was “inactive”. For the same compound, the Potency [13] was “inactive”, the Potency [14] was “inactive” and the Potency [15] was “inactive”. The Potency [16] was “inactive” and the Potency [17] was “inactive”.
With `Oc1cccc(-c2ccccc2)c1` the outcome [1] was “inactive”, the Potency [3] was “inactive” and the Potency [5] was “inactive”. For the same compound, the Potency [7] was “inactive”, the Potency [8] was “inactive” and the Potency [10] was “inactive”. For the same compound, the Potency [11] was “inactive”, the Potency [12] was “inactive” and the Potency [13] was “inactive”. The Potency [14] was “inactive”, the Potency [15] was “inactive” and the Potency [16] was “inactive”. For the same compound, the Potency [17] was “inactive”.
For `N#CNC#N`, the outcome [1] was “inactive”, the Potency [2] was “inactive” and the Potency [5] was “inactive”. The Potency [6] was “inactive”, the Potency [7] was “inactive” and the Potency [18] was “inactive”. The Potency [8] was “inactive”, the Potency [9] was “inactive” and the Potency [10] was “inactive”. The max response [19] was 1.5%, the Potency [11] was “inactive” and the Potency [12] was “inactive”. The Potency [13] was “inactive”, the Potency [15] was “inactive” and the Potency [16] was “inactive”. For the same compound, the Potency [17] was “inactive”.
With `CCN(CC)c1c([N+](=O)[O-])cc(C(F)(F)F)c(N)c1[N+](=O)[O-]` the outcome [1] was “inactive”, the Potency [2] was 113 µM (active) and the Potency [6] was 19.5 µM (active). For the same compound, the Potency [7] was “inactive”, the Potency [18] was “inactive” and the Potency [9] was 12.3 µM (active). The Potency [19] was 21.9 µM (active) and the Potency [16] was “inactive”.
With `O=C(NC(=O)c1c(F)cccc1F)Nc1cc(Cl)c(OC(F)(F)C(F)F)c(Cl)c1` the outcome [1] was “inactive”, the Potency [2] was “inactive” and the Potency [5] was “inactive”. The Potency [6] was “inactive”, the Potency [7] was “inactive” and the Potency [18] was “inactive”. The Potency [9] was “inactive”, the Potency [10] was “inactive” and the Potency [11] was “inactive”. For the same compound, the Potency [12] was “inactive”, the Potency [13] was “inactive” and the Potency [14] was “inactive”. The Potency [15] was “inactive”, the Potency [16] was “inactive” and the Potency [17] was “inactive”.
For `Cc1c(Cl)c(=O)oc2cc(OP(=O)(OCCCl)OCCCl)ccc12`, the outcome [1] was “inactive”, the Potency [2] was “inactive” and the Potency [5] was “inactive”. The Potency [7] was “inactive”, the Potency [8] was “inactive” and the Potency [11] was “inactive”. The Potency [12] was “inactive”, the Potency [13] was “inactive” and the Potency [14] was “inactive”. The Potency [15] was “inactive”, the Potency [16] was “inactive” and the Potency [17] was “inactive”.
In the case of `CC(=O)/C=C/c1ccc2c(c1)OCO2`, the outcome [1] is reported as “inactive”, the Potency [3] is reported as 43.5 µM (active) and the activity change, positive = activation [4] is reported as -46.7%. The Potency [5] was “inactive”, the Potency [6] was “inactive” and the Potency [7] was “inactive”. The Potency [18] was “inactive”, the Potency [8] was “inactive” and the Potency [9] was “inactive”. The Potency [10] was “inactive”, the max response [19] was -11.6% and the Potency [11] was “inactive”. The Potency [12] was “inactive”, the Potency [15] was 49.2 µM (active) and the Potency [16] was “inactive”. The Potency [17] was “inactive”.
In the case of `N#Cc1ccccc1N`, the outcome [1] is reported as “inactive”, the Potency [2] is reported as “inactive” and the activity change, positive = activation [4] is reported as -12.6%. The Potency [5] was “inactive”, the Potency [6] was “inactive” and the Potency [7] was “inactive”. For the same compound, the Potency [18] was “inactive”, the Potency [8] was “inactive” and the Potency [9] was “inactive”. For the same compound, the Potency [10] was “inactive”, the max response [19] was 0.901% and the Potency [11] was “inactive”. For the same compound, the Potency [12] was “inactive”, the Potency [13] was “inactive” and the Potency [14] was “inactive”. The Potency [15] was “inactive”, the Potency [16] was “inactive” and the Potency [17] was “inactive”.
For `CC(=O)Nc1ccc2c(c1)Cc1ccccc1-2`, the outcome [1] was “inactive”, the Potency [2] was “inactive” and the Potency [5] was “inactive”. The Potency [6] was “inactive”, the Potency [18] was “inactive” and the Potency [8] was “inactive”. For the same compound, the Potency [9] was “inactive”, the Potency [10] was “inactive” and the max response [19] was -12.3%. The Potency [11] was “inactive”, the Potency [12] was “inactive” and the Potency [13] was “inactive”. The Potency [14] was “inactive”, the Potency [15] was “inactive” and the Potency [16] was “inactive”. For the same compound, the Potency [17] was “inactive”.
With `BrCBr` the outcome [1] was “inactive”, the Potency [2] was “inactive” and the Potency [5] was “inactive”. For the same compound, the Potency [6] was “inactive”, the Potency [7] was “inactive” and the Potency [18] was “inactive”. For the same compound, the Potency [8] was “inactive”, the Potency [9] was “inactive” and the Potency [10] was “inactive”. For the same compound, the max response [19] was 10.5%, the Potency [12] was “inactive” and the Potency [13] was “inactive”. The Potency [15] was “inactive”, the Potency [16] was “inactive” and the Potency [17] was “inactive”.
With `CCOCCOC(C)=O` the outcome [1] was “inactive”, the Potency [2] was “inactive” and the Potency [3] was “inactive”. The Potency [5] was “inactive”, the Potency [6] was “inactive” and the Potency [7] was “inactive”. For the same compound, the Potency [18] was “inactive”, the Potency [9] was “inactive” and the Potency [10] was “inactive”. For the same compound, the max response [19] was 4.22%, the Potency [12] was “inactive” and the Potency [13] was “inactive”. For the same compound, the Potency [14] was “inactive”, the Potency [15] was “inactive” and the Potency [16] was “inactive”. For the same compound, the Potency [17] was “inactive”.
For `CS(=O)(=O)c1ccc(C(=O)C2C(=O)CCCC2=O)c([N+](=O)[O-])c1`, the outcome [1] was “inactive”, the Potency [2] was “inactive” and the Potency [3] was “inactive”. The activity change, positive = activation [4] was -0.0686%, the Potency [5] was “inactive” and the Potency [7] was 44.4 µM (active). For the same compound, the Potency [18] was “inactive”, the Potency [9] was 12.5 µM (active) and the Potency [10] was “inactive”. The Potency [11] was 44.4 µM (active), the Potency [12] was 44.4 µM (active) and the Potency [13] was “inactive”. For the same compound, the Potency [14] was 39.6 µM (active), the Potency [15] was 2.23 µM (active) and the Potency [16] was “inactive”. For the same compound, the Potency [17] was 44.4 µM (active).
For `COC[C@H](C)N(C(=O)CCl)c1c(C)csc1C`, the outcome [1] was “inactive”, the Potency [2] was “inactive” and the Potency [3] was “inactive”. For the same compound, the activity change, positive = activation [4] was 9.24%, the Potency [5] was “inactive” and the Potency [6] was “inactive”. For the same compound, the Potency [7] was “inactive”, the Potency [8] was “inactive” and the Potency [9] was “inactive”. For the same compound, the Potency [10] was “inactive”, the Potency [11] was “inactive” and the Potency [12] was “inactive”. The Potency [14] was “inactive”, the Potency [15] was “inactive” and the Potency [16] was “inactive”. For the same compound, the Potency [17] was “inactive”.
With `COCC(=O)N(c1c(C)cccc1C)[C@H](C)C(=O)OC` the outcome [1] was “inactive”, the Potency [2] was “inactive” and the Potency [3] was “inactive”. The activity change, positive = activation [4] was -2.81%, the Potency [5] was “inactive” and the Potency [6] was “inactive”. The Potency [7] was “inactive”, the Potency [18] was “inactive” and the Potency [8] was “inactive”. For the same compound, the Potency [9] was “inactive”, the Potency [10] was “inactive” and the max response [19] was -0.139%. For the same compound, the Potency [11] was “inactive”, the Potency [12] was “inactive” and the Potency [13] was “inactive”. For the same compound, the Potency [14] was “inactive”, the Potency [15] was “inactive” and the Potency [16] was “inactive”. The Potency [17] was “inactive”.
